This experiment in a line: sensitizers of A549 cells to miR-34 induction, primary screen, imaging, A549 dox-inducible miR-34, nuclei and caspase counts (AID 1347080). Note: test concentration not given here. To be noted: A549 miR-34 inducible, Hoechst nuclei count, 48 h.
[1] abbreviates: stronger effect = lower value, cell number ratio, induced over uninduced.
Setting [2] is: measured here: relative caspase fold change +Dox/-Dox.
[3] abbreviates: measured here: total cells with miR-34 induction, stronger effect = lower value.
Setting [4] is: measured here: total cells without miR-34 induction.

Molecules are shown by their SMILES. The source made the active and inactive calls.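 Rule for the calls: active = compounds whose cell count with miR-34 switched on is under 0.7 times the count with it off; inactive = the rest.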

Consider `CN`, for which the fold change under setting [1] was 1.06 (inactive) and the fold change under setting [2] came to 0.984. For the same molecule, the cell count under setting [3] amounted to 4700 and the cell count under setting [4] was found to be 4430.

As to `CCCCCCCCCCCCCCCCOC[C@@H](O)COP(=O)(O)O`, the fold change is, setting by setting: under setting [1], 0.944 (inactive); under setting [2], 0.298. The cell count is 5730 under setting [3] and 6070 under setting [4].

Turning to `O=C(O)CCC/C=C/C[C@@H]1[C@@H](CC[C@@H](O)CCc2ccccc2)[C@H](O)C[C@@H]1O`, the fold change reads like this: under setting [1], 0.961 (inactive); under setting [2], 1.3. For the same molecule, the cell count under setting [3] turned out to be 5820 and the cell count under setting [4] came out at 6060.

In the case of `O=C1N[C@@H]2[C@@H](O)[C@@H](O)[C@H](O)[C@@H](CO)N2C1=O`, the fold change is 0.921 (inactive) under setting [1] and 0.979 under setting [2]. The cell count under setting [3] was determined as 4980 and the cell count under setting [4] stood at 5410.

`CCCCC[C@H](O)/C=C/[C@H]1[C@H](O)CC(=O)[C@@H]1CCCCCCCO`: the fold change under setting [1] was 0.891 (inactive) and the fold change under setting [2] turned out to be 2.02. For the same molecule, the cell count amounted to 5100 under setting [3] and 5730 under setting [4].

Consider `C[Se]CC[C@H](N)C(=O)O`, for which the fold change reads like this: under setting [1], 0.969 (inactive); under setting [2], 0.907. Also, the cell count runs as follows: under setting [3], 8780; under setting [4], 9060.

As for `CCCCCCCCCCCCCCNC(=O)C1CCCCC1`, the fold change is, setting by setting: under setting [1], 0.905 (inactive); under setting [2], 0.661. In addition, the cell count is, setting by setting: under setting [3], 4920; under setting [4], 5430.

Take `CCCCCC/C=C\CCCCCCCCCCOC(C)=O`: the fold change runs as follows: under setting [1], 0.943 (inactive); under setting [2], 0.538. Besides, the cell count reads like this: under setting [3], 5570; under setting [4], 5900.

Take `CCCCC[C@](C)(O)/C=C/[C@H]1[C@H](O)CC(=O)[C@@H]1CCCCCCC(=O)O`: the fold change is 1 (inactive) under setting [1] and 1.58 under setting [2]. In addition, the cell count came to 5750 under setting [3] and 5720 under setting [4].

`CCCCC[C@H](O)/C=C/[C@H]1C2CC(CO2)[C@@H]1CCCCCCC(=O)O` (stereo not given in full): the fold change is, setting by setting: under setting [1], 0.941 (inactive); under setting [2], 0.43. In addition, the cell count by setting is: under setting [3], 5850; under setting [4], 6210.

`CC/C=C/C[C@H](O)/C=C/[C@H]1[C@H](O)CC(=O)[C@@H]1C/C=C\CCCC(=O)O`: the fold change runs as follows: under setting [1], 0.915 (inactive); under setting [2], 1.46. Besides, the cell count runs as follows: under setting [3], 5700; under setting [4], 6230.

For the molecule `CCCCC[C@H]1/C=C/[C@@H]2[C@@H](C/C=C\CCCC(=O)O1)[C@@H](O)C[C@H]2O`, the fold change runs as follows: under setting [1], 0.933 (inactive); under setting [2], 1. Moreover, the cell count runs as follows: under setting [3], 4270; under setting [4], 4580.

With `CCCCC[C@H](O)/C=C/[C@H]1[C@H](O)CC(=O)[C@H]1C/C=C\CCCC(=O)OC(C)C`, the fold change is 0.953 (inactive) under setting [1] and 1.45 under setting [2]. Moreover, the cell count runs as follows: under setting [3], 5550; under setting [4], 5820.

Turning to `CCCCC/C=C\C/C=C\CCCCCCCC(=O)OC(CO)CO`, the fold change is 0.978 (inactive) under setting [1] and 0.884 under setting [2]. The cell count by setting is: under setting [3], 5470; under setting [4], 5600.

In the case of `O=C(O)CCC/C=C\CC1C(=O)C[C@@H](O)[C@@H]1/C=C/[C@@H](O)COc1ccccc1` (stereo not given in full), the fold change runs as follows: under setting [1], 0.868 (inactive); under setting [2], 1.75. Moreover, the cell count reads like this: under setting [3], 5400; under setting [4], 6220.

For `O=C(O)CCC/C=C\C[C@H]1[C@@H](O)CC(=O)[C@@H]1/C=C/[C@@H](O)COc1cccc(C(F)(F)F)c1`, the fold change under setting [1] is 1.01 (inactive) and the fold change under setting [2] came to 1.13. Besides, the cell count reads like this: under setting [3], 6530; under setting [4], 6490.

Regarding `C=C1O[C@@](CO)(n2cnc3c(N)ncnc32)[C@H](O)[C@@H]1O`, the fold change was 0.941 (inactive) under setting [1] and 1.1 under setting [2]. The cell count runs as follows: under setting [3], 4870; under setting [4], 5180.

As to `N#Cc1cc2c(OCC(O)CN3CCN(C(c4ccccc4)c4ccccc4)CC3)cccc2[nH]1` (stereo not given), the fold change under setting [1] was 0.956 (inactive) and the fold change under setting [2] is 1.38. The cell count worked out at 1480 under setting [3] and 1550 under setting [4].

For the molecule `c1ccc(C(OC2CCN(CCCc3nn[nH]n3)CC2)c2ccccc2)cc1`, the fold change is 0.935 (inactive) under setting [1] and 1.12 under setting [2]. Besides, the cell count stood at 5840 under setting [3] and 6240 under setting [4].

As for `CCCCCC(=O)CC[C@H]1C=CC(=O)[C@@H]1C/C=C\CCCC(=O)O`, the fold change reads like this: under setting [1], 0.899 (inactive); under setting [2], 1.77. Further, the cell count runs as follows: under setting [3], 5230; under setting [4], 5820.

In the case of `CCCCC[C@H](O)/C=C/[C@@H]1[C@@H](C/C=C\CCCC(=O)N(CC)CC)[C@@H](O)C[C@H]1O`, the fold change under setting [1] was 0.98 (inactive) and the fold change under setting [2] worked out at 0.858. Also, the cell count under setting [3] came to 5500 and the cell count under setting [4] is 5610.

As to `O=P(O)(O)O[C@@H]1[C@H](O)[C@H](O)[C@@H](OP(=O)(O)O)[C@H](OP(=O)(O)O)[C@H]1O`, the fold change under setting [1] is 0.931 (inactive) and the fold change under setting [2] turned out to be 0.377. For the same molecule, the cell count under setting [3] was found to be 5940 and the cell count under setting [4] is 6380.

Turning to `CCCCCCCCCCCCCCC(=O)N[C@H]1CCOC1=O`, the fold change reads like this: under setting [1], 0.982 (inactive); under setting [2], 1.59. Also, the cell count by setting is: under setting [3], 5560; under setting [4], 5660.

Turning to `CCCC[C@H](C)C[C@H](O)/C=C/[C@H]1[C@H](O)CC(=O)[C@@H]1CCCC/C=C/C(=O)O`, the fold change is 0.92 (inactive) under setting [1] and 1.29 under setting [2]. For the same molecule, the cell count under setting [3] was determined as 5710 and the cell count under setting [4] was 6200.

`CC/C=C\C/C=C\C/C=C\CCCCCCCC(=O)OCC`: the fold change is, setting by setting: under setting [1], 0.898 (inactive); under setting [2], 0.639. Further, the cell count runs as follows: under setting [3], 5180; under setting [4], 5770.

For `O=C(c1cccs1)c1ccc(OCCCO)c(Cl)c1Cl`, the fold change is 0.896 (inactive) under setting [1] and 0.529 under setting [2]. Moreover, the cell count runs as follows: under setting [3], 5620; under setting [4], 6270.

Consider `CCCCCCCC/C=C\CCCCCC(=O)OC`, for which the fold change reads like this: under setting [1], 0.895 (inactive); under setting [2], 0.755. For the same molecule, the cell count by setting is: under setting [3], 5020; under setting [4], 5610.

On to `CCCCC[C@@H](O)/C=C/[C@H]1[C@H](O)CC(=O)[C@@H]1C/C=C\CCCC(=O)O`, for which the fold change is 0.971 (inactive) under setting [1] and 1.57 under setting [2]. Also, the cell count is, setting by setting: under setting [3], 6000; under setting [4], 6180.

Consider `OC[C@H]1NC[C@H](O)[C@@H](O)[C@@H]1O`, for which the fold change is, setting by setting: under setting [1], 0.965 (inactive); under setting [2], 0.787. Besides, the cell count reads like this: under setting [3], 5000; under setting [4], 5180.

Turning to `O=C(NCCN1CCC(n2c(=O)[nH]c3cc(Cl)ccc32)CC1)c1ccc(F)cc1`, the fold change by setting is: under setting [1], 0.968 (inactive); under setting [2], 1.46. Also, the cell count reads like this: under setting [3], 6040; under setting [4], 6240.

For the origin of these results see PubChem BioAssay.
